Measurements from the supplement of paper PMC10849652.
Targets with a hit are over-represented here; the source holds about 7,900 in all. About 0.6% of all pairs of compound and target were hits.

Tests used:
Test in all cases: log2 fold change, soluble protein after heating vs DMSO (PISA); higher = thermal stabilisation; K562 cells, 10 uM, 30 min; active = over 0.2 and 3.5 SD of the protein, either way, in both replicates (recomputed)
[1] = compound: C1=CC=C(C=C1)[C@H](COC2=CC3=C(C=C2)NC(=O)N3)NC(=O)C4=CC=CN(C4=O)CC5=CC(=C(C=C5)F)F
Procedure, shortened: (§1)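 Soluble protein was quantified by TMTpro 16plex LC-MS/MS after channel sums were equalised. It was obtained as the supernatant after 21,000xg for 90 min from pooled aliquots of K562 cells (2×10^6 cells/mL, 10 μM compound, 30 min) heated for 3 min across 48°C-58°C and extracted in PBS with 0.5% NP-40 at 4°C. Thermal stability values are relative to control samples and come from duplicates. They are given as log2 fold changes.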

[2] = compound: CC1=C(SC2=C1C(=N[C@H](C3=NN=C(N32)C)CC(=O)N)C4=CC=C(C=C4)Cl)C
Procedure, shortened: as §1

[3] = compound: CC1=C2C(=CC=C1)N=C(N(C2=O)C3=CC=CC=C3C)CN4C=NC5=C(N=CN=C54)N
Procedure, shortened: as §1

[4] = compound: Cc1sc2c(c1C)C(c1ccc(Cl)cc1)=N[C@@H](CC(=O)OC(C)(C)C)c1nnc(C)n1-2
Procedure, shortened: as §1

[5] = compound: c1ccc([C@@H]2C[C@H]2NC2CCNCC2)cc1
Procedure, shortened: as §1

Measured: log2 fold change

MAD2L1 (UniProt Q13257)
inactive: [1] -0.045 | [2] 0.077 | [3] 0.067 | [4] -0.021 | [5] -0.019

LAMP2 (UniProt P13473)
inactive: [1] 0.022 | [2] -0.006 | [3] -0.041 | [4] -0.078 | [5] 0.074

ITIH4 (UniProt Q14624)
inactive: [1] -0.088 | [2] 0.015 | [3] 0.089 | [4] -0.133 | [5] -0.006

LIMD1 (UniProt Q9UGP4)
inactive: [1] 0.006 | [2] 0.004 | [3] -0.014 | [4] -0.005 | [5] 0.028

IGF2BP2 (UniProt Q9Y6M1)
inactive: [1] 0.122 | [2] -0.271 | [3] -0.038 | [4] 0.25 | [5] 0.019

IGFBP4 (UniProt P22692)
inactive: [1] -0.019 | [2] -0.046 | [3] 0.087 | [4] -0.103 | [5] 0.148

LPIN3 isoform 2 (UniProt Q9BQK8)
inactive: [1] -0.047 | [2] 0.066 | [3] 0.075 | [4] -0.138 | [5] -0.044

JAK3 (UniProt P52333)
UniProt P52333, sequence (P52333 whole entry, looked up): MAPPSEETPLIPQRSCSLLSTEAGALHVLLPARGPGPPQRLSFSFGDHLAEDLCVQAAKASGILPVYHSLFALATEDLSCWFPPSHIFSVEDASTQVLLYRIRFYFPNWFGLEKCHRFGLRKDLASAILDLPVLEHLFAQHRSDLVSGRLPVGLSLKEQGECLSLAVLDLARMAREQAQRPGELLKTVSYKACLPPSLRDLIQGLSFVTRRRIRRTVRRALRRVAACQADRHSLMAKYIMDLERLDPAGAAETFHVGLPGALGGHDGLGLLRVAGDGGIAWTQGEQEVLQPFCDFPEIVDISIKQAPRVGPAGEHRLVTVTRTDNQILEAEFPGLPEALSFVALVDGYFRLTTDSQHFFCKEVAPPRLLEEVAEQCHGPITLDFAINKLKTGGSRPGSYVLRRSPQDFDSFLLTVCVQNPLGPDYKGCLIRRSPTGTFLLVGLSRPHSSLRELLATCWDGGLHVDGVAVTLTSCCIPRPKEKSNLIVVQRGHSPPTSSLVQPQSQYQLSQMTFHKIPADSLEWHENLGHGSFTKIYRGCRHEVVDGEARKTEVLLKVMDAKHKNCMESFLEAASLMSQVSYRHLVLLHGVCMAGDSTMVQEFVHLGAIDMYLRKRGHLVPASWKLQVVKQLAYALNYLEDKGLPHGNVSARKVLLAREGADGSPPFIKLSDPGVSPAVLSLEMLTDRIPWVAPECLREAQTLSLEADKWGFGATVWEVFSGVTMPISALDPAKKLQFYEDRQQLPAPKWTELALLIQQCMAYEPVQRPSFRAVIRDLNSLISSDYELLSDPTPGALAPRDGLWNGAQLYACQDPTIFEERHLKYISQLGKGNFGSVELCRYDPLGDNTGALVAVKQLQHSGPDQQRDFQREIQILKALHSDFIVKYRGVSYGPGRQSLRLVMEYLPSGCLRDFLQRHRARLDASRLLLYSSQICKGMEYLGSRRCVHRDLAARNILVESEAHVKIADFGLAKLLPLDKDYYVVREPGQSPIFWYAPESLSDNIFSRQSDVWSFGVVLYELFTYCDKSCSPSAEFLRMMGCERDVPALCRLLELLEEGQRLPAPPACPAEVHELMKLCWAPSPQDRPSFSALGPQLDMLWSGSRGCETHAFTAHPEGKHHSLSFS
inactive: [1] -0.011 | [2] 0.075 | [3] -0.027 | [4] 0.009 | [5] 0.032

KNTC1 (UniProt P50748)
inactive: [1] -0.079 | [2] 0.011 | [3] 0.106 | [4] -0.011 | [5] -0.008

IPO13 (UniProt O94829)
UniProt O94829, sequence (O94829 whole entry, looked up): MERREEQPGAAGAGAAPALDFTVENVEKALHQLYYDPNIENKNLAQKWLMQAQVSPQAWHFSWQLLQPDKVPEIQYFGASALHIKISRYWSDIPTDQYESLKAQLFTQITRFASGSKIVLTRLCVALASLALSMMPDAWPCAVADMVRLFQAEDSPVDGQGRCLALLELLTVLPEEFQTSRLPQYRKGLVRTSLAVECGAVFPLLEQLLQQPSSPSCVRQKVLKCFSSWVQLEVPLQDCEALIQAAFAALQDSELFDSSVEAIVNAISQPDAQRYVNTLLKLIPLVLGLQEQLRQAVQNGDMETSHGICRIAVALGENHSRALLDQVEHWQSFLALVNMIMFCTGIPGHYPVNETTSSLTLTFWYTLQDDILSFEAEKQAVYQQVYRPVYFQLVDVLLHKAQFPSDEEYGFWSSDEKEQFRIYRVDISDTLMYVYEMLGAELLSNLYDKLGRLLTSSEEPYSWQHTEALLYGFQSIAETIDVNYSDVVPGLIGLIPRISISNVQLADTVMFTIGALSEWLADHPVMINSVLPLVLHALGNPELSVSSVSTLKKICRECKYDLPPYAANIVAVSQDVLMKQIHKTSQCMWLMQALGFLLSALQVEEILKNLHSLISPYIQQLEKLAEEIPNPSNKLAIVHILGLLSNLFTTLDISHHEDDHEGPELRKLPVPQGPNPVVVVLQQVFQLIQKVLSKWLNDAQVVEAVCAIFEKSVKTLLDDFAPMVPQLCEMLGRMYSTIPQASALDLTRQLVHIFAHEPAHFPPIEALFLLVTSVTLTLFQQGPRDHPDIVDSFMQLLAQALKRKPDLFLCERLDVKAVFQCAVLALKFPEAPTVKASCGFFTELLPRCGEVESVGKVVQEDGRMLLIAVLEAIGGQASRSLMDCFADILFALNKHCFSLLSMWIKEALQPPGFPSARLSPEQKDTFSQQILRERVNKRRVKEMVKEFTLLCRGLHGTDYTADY
inactive: [1] -0.005 | [2] 0.008 | [3] 0.098 | [4] 0.037 | [5] 0.034

MAGEC2 (UniProt Q9UBF1)
inactive: [1] 0.043 | [2] -0.069 | [3] 0.005 | [4] 0.009 | [5] 0.054

LBR (UniProt Q14739)
inactive: [1] -0.105 | [2] 0.051 | [3] 0.011 | [4] -0.054 | [5] -0.005

MAP2K1 (UniProt Q02750)
inactive: [1] -0.01 | [2] 0.033 | [3] 0.099 | [4] -0.015 | [5] 0

ILF3 isoform 7 (UniProt Q12906)
inactive: [1] 0.038 | [2] -0.061 | [3] -0.126 | [4] 0.194 | [5] 0.028

KPNA4 (UniProt O00629)
inactive: [1] -0.017 | [2] 0.004 | [3] 0.035 | [4] 0.004 | [5] 0.009

MED7 (UniProt O43513)
inactive: [1] -0.049 | [2] 0.029 | [3] 0.017 | [4] 0.016 | [5] 0.076

LNPK (UniProt Q9C0E8)
UniProt Q9C0E8, sequence (Q9C0E8 whole entry, looked up): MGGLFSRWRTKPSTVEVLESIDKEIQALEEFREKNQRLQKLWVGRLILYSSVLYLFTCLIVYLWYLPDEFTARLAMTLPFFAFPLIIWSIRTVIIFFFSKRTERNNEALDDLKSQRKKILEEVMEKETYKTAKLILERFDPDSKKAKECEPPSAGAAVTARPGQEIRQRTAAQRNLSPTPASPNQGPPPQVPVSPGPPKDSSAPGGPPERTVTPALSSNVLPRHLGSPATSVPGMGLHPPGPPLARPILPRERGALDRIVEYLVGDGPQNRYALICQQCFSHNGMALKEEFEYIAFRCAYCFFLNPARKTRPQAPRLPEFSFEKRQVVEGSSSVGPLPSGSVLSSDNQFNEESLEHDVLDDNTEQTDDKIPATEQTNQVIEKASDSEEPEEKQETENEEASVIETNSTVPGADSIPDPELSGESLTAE
inactive: [1] 0.015 | [2] 0.015 | [3] 0.009 | [4] -0.01 | [5] 0.016

MFN2 (UniProt O95140)
inactive: [1] 0.01 | [2] 0.038 | [3] 0.013 | [4] -0.026 | [5] 0.001

ILF2 (UniProt Q12905)
inactive: [1] 0.047 | [2] -0.078 | [3] -0.141 | [4] 0.14 | [5] 0.034

LYN (UniProt P07948)
inactive: [1] 0.035 | [2] 0.038 | [3] 0.013 | [4] 0.028 | [5] -0.043

IGFBP2 (UniProt P18065)
inactive: [1] -0.121 | [2] -0.101 | [3] 0.131 | [4] -0.295 | [5] 0.062

LEO1 (UniProt Q8WVC0)
inactive: [1] -0.009 | [2] 0.046 | [3] -0.009 | [4] -0.016 | [5] -0.011

LSR (UniProt Q86X29)
UniProt Q86X29, sequence (Q86X29 whole entry, looked up): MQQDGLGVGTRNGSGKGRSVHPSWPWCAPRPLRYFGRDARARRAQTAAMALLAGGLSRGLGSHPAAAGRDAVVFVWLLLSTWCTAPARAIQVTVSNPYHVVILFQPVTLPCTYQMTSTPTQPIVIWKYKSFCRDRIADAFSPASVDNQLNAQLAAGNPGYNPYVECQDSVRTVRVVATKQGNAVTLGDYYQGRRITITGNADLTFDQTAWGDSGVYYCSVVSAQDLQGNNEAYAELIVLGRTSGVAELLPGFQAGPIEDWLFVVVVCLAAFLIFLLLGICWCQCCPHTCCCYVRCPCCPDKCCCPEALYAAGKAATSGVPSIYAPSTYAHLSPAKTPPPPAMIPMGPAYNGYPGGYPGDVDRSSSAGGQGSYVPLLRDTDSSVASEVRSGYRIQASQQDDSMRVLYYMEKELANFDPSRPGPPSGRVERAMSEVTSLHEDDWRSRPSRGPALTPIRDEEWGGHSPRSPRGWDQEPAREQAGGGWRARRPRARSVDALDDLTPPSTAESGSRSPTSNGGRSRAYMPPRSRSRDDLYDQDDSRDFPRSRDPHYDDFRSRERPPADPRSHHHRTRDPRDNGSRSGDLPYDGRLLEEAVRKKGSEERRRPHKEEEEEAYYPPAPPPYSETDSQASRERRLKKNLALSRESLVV
inactive: [1] -0.016 | [2] 0.033 | [3] 0.006 | [4] -0.034 | [5] 0.015

MAP2K3 isoform 3 (UniProt P46734)
inactive: [1] -0.091 | [2] -0.051 | [3] 0.05 | [4] 0.026 | [5] 0.016

KXD1 (UniProt Q9BQD3)
inactive: [1] -0.178 | [2] 0.079 | [3] 0.042 | [4] -0.079 | [5] 0.034

LDLR (UniProt P01130)
UniProt P01130, sequence (P01130 whole entry, looked up): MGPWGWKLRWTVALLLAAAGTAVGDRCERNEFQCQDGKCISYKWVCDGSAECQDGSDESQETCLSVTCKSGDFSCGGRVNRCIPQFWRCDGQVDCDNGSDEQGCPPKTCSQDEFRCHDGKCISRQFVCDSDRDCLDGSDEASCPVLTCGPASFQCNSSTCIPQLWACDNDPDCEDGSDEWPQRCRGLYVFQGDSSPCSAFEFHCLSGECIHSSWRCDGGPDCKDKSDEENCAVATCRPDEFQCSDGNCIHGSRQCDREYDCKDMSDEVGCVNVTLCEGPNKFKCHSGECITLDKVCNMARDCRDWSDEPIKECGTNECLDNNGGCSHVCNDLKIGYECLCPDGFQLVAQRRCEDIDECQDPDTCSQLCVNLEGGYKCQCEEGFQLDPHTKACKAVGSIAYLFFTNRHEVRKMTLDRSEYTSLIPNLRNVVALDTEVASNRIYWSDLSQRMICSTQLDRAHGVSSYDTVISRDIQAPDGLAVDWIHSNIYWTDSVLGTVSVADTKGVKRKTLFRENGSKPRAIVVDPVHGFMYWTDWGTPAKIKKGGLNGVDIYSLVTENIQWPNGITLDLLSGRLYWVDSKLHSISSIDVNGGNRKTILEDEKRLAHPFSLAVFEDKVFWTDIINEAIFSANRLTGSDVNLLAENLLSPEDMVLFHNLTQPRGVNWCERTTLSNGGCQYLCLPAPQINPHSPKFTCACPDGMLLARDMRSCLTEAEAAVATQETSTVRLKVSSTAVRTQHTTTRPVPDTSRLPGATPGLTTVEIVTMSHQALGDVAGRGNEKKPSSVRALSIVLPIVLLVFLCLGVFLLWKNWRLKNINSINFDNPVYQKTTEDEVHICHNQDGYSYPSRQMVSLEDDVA
inactive: [1] -0.037 | [2] 0.014 | [3] 0.037 | [4] 0.022 | [5] 0.062

LNPEP (UniProt Q9UIQ6)
inactive: [1] 0.066 | [2] 0.061 | [3] 0.001 | [4] -0.016 | [5] 0.046

KIF11 (UniProt P52732)
inactive: [1] -0.044 | [2] -0.011 | [3] 0.074 | [4] 0.092 | [5] -0.027

LUC7L (UniProt Q9NQ29)
inactive: [1] 0.011 | [2] -0.015 | [3] -0.011 | [4] 0 | [5] 0.027

KIF13A (UniProt Q9H1H9)
inactive: [1] 0.022 | [2] 0.039 | [3] 0.054 | [4] -0.059 | [5] -0.027

MAIP1 (UniProt Q8WWC4)
inactive: [1] 0.012 | [2] 0.075 | [3] 0.028 | [4] -0.026 | [5] 0.002

MAP3K7 (UniProt O43318)
inactive: [1] -0.085 | [2] 0.005 | [3] 0.11 | [4] 0.061 | [5] 0.023

KCT2 (UniProt Q8NC54)
inactive: [1] 0.046 | [2] 0.024 | [3] -0.01 | [4] -0.014 | [5] 0.028

IRF3 (UniProt Q14653)
inactive: [1] -0.049 | [2] 0.123 | [3] 0.015 | [4] -0.007 | [5] -0.01

KIF3A (UniProt Q9Y496)
inactive: [1] 0.027 | [2] 0.039 | [3] 0.054 | [4] 0.049 | [5] 0.002

MAGOHB (UniProt Q96A72)
inactive: [1] 0.02 | [2] 0.042 | [3] 0.079 | [4] -0.153 | [5] -0.129

INTS7 (UniProt Q9NVH2)
UniProt Q9NVH2, sequence (Q9NVH2 whole entry, looked up): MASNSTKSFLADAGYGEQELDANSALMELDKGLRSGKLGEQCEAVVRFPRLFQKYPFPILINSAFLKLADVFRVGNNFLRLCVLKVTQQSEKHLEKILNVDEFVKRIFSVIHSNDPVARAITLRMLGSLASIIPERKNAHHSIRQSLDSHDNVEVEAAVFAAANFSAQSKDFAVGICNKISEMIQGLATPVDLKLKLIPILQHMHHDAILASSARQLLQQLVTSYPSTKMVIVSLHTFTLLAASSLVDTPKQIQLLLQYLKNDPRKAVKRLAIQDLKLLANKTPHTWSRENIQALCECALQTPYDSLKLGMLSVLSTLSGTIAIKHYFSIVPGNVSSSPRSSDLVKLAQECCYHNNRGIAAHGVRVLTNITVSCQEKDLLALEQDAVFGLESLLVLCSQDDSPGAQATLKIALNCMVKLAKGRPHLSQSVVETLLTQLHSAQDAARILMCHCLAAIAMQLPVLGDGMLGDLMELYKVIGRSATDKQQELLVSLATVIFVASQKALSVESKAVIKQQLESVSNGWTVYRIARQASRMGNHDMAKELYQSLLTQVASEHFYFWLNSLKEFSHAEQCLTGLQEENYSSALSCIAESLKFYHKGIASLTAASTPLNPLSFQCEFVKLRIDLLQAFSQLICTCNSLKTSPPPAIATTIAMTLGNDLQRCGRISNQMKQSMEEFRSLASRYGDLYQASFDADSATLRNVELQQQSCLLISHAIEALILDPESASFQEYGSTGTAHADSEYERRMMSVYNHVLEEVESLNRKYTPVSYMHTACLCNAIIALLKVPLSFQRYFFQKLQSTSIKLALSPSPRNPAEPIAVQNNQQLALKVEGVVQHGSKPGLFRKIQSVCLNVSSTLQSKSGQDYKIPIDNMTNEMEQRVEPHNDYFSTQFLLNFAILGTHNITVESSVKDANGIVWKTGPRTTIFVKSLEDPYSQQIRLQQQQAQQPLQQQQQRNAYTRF
inactive: [1] -0.005 | [2] 0.086 | [3] 0.001 | [4] -0.085 | [5] -0.054

KEAP1 (UniProt Q14145)
inactive: [1] 0.015 | [2] -0.001 | [3] 0.007 | [4] 0.021 | [5] 0.001

MEAK7 (UniProt Q6P9B6)
inactive: [1] -0.009 | [2] 0.051 | [3] 0.042 | [4] -0.009 | [5] -0.048

MFSD1 isoform 6 (UniProt Q9H3U5)
inactive: [1] 0.001 | [2] 0.045 | [3] 0.043 | [4] -0.029 | [5] 0.039

MAPK14 isoform 2 (UniProt Q16539)
inactive: [1] -0.067 | [2] 0.139 | [3] 0.077 | [4] -0.011 | [5] -0.043

MAP2K7 isoform 4 (UniProt O14733)
inactive: [1] -0.009 | [2] 0.029 | [3] 0.065 | [4] 0.013 | [5] 0.044

MFSD8 (UniProt Q8NHS3)
inactive: [1] -0.134 | [2] -0.033 | [3] 0.074 | [4] -0.289 | [5] 0.119

KCTD10 (UniProt Q9H3F6)
inactive: [1] -0.014 | [2] -0.009 | [3] 0.007 | [4] -0.01 | [5] 0.03

ILRUN (UniProt Q9H6K1)
inactive: [1] 0.029 | [2] 0.031 | [3] 0.119 | [4] 0.014 | [5] -0.009

IPO11 isoform 2 (UniProt Q9UI26)
inactive: [1] 0.048 | [2] 0.064 | [3] 0.01 | [4] 0.013 | [5] 0.001

MED1 (UniProt Q15648)
inactive: [1] -0.033 | [2] -0.009 | [3] 0.03 | [4] 0.079 | [5] 0.058

MAP4K5 (UniProt Q9Y4K4)
inactive: [1] 0.055 | [2] -0.039 | [3] 0.107 | [4] 0.05 | [5] 0.062

METAP1D (UniProt Q6UB28)
inactive: [1] 0.106 | [2] -0.125 | [3] 0.083 | [4] 0.08 | [5] 0.127

IMMT isoform 2 (UniProt Q16891)
inactive: [1] 0.021 | [2] 0.029 | [3] 0.035 | [4] 0.091 | [5] 0.033

LARP1 (UniProt Q6PKG0)
inactive: [1] 0.002 | [2] -0.046 | [3] -0.046 | [4] 0.151 | [5] -0.002

MED16 (UniProt Q9Y2X0)
inactive: [1] -0.048 | [2] 0.012 | [3] 0.043 | [4] 0.093 | [5] 0.019

LYPLA2 (UniProt O95372)
inactive: [1] 0.033 | [2] 0.056 | [3] -0.023 | [4] -0.161 | [5] -0.08
